The molecules below were run against AMP-activated protein kinase, AMPK (Homo sapiens) (UniProt P54646+O43741+P54619+Q9UGJ0+Q9Y478+Q13131+Q9UGI9) (assay: AMP-dependent Kinase enzyme assay. An in vitro enzyme assay that detects ADP turnover that is directly proportional to AMPK activity. This uses naive AMPK that is activated during the assay with MK-8722). Details: 30 µM.
Format: functional
Parameters: scale not given: direction of the effect not stated beside the values
`CN1C(=O)[C@H]2CC[C@@H]1CN(C(=O)Nc1ccccc1C(F)(F)F)C2` showed a Percent Effect of -0.892%. For `CC(C)(C)CN(CCC#N)C(=O)c1cccc(CC#N)c1`, the Percent Effect was 4.84%. For `Cn1ccc(C(=O)N2CCCC2c2cc(CCO)[nH]n2)n1` (stereo not given), the Percent Effect was 21.2%. Molecule `CNCC(=O)NC1CC(C)(C)Cc2nc(C(C)(C)C)ncc21` (stereo not given) has a Percent Effect of -7.88%. For `O=C(NCc1ccnc(OCC2CC2)c1)C1COc2ccccc2O1` (stereo not given), the Percent Effect was 1.5%. `Cc1nnc(CN(C)CC(=O)N2CCCC(C(F)(F)F)C2)n1C` (stereo not given) gave a Percent Effect of 14.3%. In the case of `CCN(C)S(=O)(=O)N[C@H]1CN(c2ccc(F)cn2)C[C@@H]1C(C)C`, the Percent Effect is reported as -6.05%. For `O=C(Cn1ccc2ncccc2c1=O)N1CCCCC1`, the Percent Effect was -2.48%. `COCC1CCCN(c2cncc(OCc3ccccc3)n2)C1` (stereo not given) showed a Percent Effect of 1.9%. `Cc1nnc(-c2cccc(C#N)c2)n1C1CCCN(C(C)C)C1=O` (stereo not given) was tested, and the Percent Effect was 4.62%. Molecule `CCN(C)C(=O)c1cccc(S(=O)(=O)NCCc2csc(N)n2)c1` has a Percent Effect of -0.697%. In the case of `COCCCC1CCCN(Cc2c(C)ccc3ncccc23)C1` (stereo not given), the Percent Effect is reported as -4.38%. For `CN(Cc1nc2ccccc2n1C)C(=O)CCc1cscn1`, the Percent Effect was 3.49%. In the case of `CCOC(=O)N1CCN(C(=O)Cn2ccc3ncccc3c2=O)CC1`, the Percent Effect is reported as -0.626%. `CSCCC(NC(N)=O)C(=O)NCc1ccc(-n2cccn2)cc1` (stereo not given) gave a Percent Effect of 0.578%. `Cn1ncc2c(NC3CCSC3)nc(-c3ccncc3)nc21` (stereo not given) gave a Percent Effect of 9.02%. `CSc1ccc(CNC2CCCc3c2cnn3C)cc1` (stereo not given) was tested, and the Percent Effect was 7.44%. Molecule `O=S(=O)(Cc1nc(C2CC2)no1)c1cc(F)ccc1F` has a Percent Effect of 8.83%. `Cc1nc(CN2CCCCC2Cn2cccn2)nc2ccccc12` (stereo not given) was tested, and the Percent Effect was 0.0601%. With `Cc1n[nH]c(C)c1NC(=O)NCc1cc[nH]n1` the Percent Effect was -7.26%.
